Six1-Eya2 inh = blocks human Six1 binding to Eya2; actives 0.56% (n = 360,000); activity change, % (no concentration beside the values); AlphaScreen GST-Six1/His-Eya2 binding, biochemical; stronger effect = lower value; Q15475+O00167; in the data active means activity change below about -65%; inconclusive means mostly about -30% to -63%
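Compounds are tested against tagged Six1 and Eya2 proteins bridged by glutathione donor and nickel acceptor beads; after a one-hour incubation at 37 °C without light, AlphaScreen emission is recorded.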
CtBP-E1A blk = blocks the CtBP interaction with E1A; AlphaScreen GST-E1A/His-CtBP binding, 1536-well; stronger effect = lower value; actives 0.49% (n = 340,000); activity change, % (no concentration beside the values); in the data active means activity change below about -65%; inconclusive means mostly about -30% to -63%
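Protein mix (5X: 125 nM each GST-E1A, His-CtBP) was incubated with pinned compound 2 h at 37 deg C in dark, in 50 mM Tris pH 8.0 buffer with 300 mM NaCl. Glutathione donor and nickel acceptor beads followed; AlphaScreen signal read after 1 h.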
CBFb-RUNX1 inh = blocks binding between human CBF-beta and RUNX1; Q01196+Q13951; AlphaScreen CBFb-His/RUNX1-biotin binding, biochemical; Potency, µM (top dose mostly 59.8 µM), hits mostly inhibitors; 230,000 tested, under 10 active
Target sequence (Q01196 whole entry, looked up): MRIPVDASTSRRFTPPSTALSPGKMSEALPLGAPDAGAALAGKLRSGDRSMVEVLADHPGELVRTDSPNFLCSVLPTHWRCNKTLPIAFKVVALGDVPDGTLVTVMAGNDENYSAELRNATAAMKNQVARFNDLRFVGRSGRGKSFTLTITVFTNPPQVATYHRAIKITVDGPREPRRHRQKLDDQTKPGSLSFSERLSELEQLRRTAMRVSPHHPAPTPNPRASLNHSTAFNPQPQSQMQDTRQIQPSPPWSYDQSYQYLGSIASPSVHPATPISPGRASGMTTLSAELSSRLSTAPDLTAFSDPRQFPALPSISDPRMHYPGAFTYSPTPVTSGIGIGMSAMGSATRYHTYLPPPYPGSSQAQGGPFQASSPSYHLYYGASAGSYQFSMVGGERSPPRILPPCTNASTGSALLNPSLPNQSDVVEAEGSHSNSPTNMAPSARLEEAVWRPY
Target sequence (Q13951 whole entry, looked up): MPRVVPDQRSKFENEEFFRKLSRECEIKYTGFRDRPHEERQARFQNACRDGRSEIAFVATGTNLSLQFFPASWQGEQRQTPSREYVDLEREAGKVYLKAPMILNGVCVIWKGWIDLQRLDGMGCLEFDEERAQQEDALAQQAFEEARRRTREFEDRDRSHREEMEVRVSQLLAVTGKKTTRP
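Proteins preincubated together for 20 min at RT before compound addition; 15 min later, nickel and streptavidin beads were added and left 90 min prior to AlphaScreen measurement.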
MBNL1-CUG inh = MBNL1-poly(CUG) RNA binding inhibition | Q9NR56 | TR-FRET MBNL1-His/biotin-(CUG)12 binding, 665/545 ratio | Potency, µM (highest dose often 57.5 µM), hits mostly inhibitors | actives 0.036% (n = 280,000) | AID 2675; active means well fitted inhibition curve with a large enough effect in the signal ratio, with a control signal flat, not every such curve was filed as active; inconclusive means small, poorly fitted or top-dose-only effect, or effect the other way, or a change in a side signal; inactive means no such curve, though single readings can be large or run the other way; the % refers to the signal ratio
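His-tagged MBNL1 binding to biotinylated (CUG)12 RNA was measured by TR-FRET using terbium anti-His antibody (0.055 ng/ul final) and streptavidin-XL665 (5 nM final). Compounds were titrated 92 nM to 58 uM; 60 min at room temperature.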
RORgamma inh = ROR gamma (mouse) transcription inhibition | P51450 | Drosophila S2 Gal4-RORgamma UAS-luciferase reporter, 20 h | Potency, µM (top dose mostly 53.6 µM), usual class: inhibitors | actives 5.4% (n = 310,000); further: nearly all actives have a fitted effect of over 60% in size
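Stably transfected Drosophila Schneider cells are the test system, with ROR gamma fused to Gal4 and luciferase under UAS control; luminescence is read after 20 hr of 700 uM copper sulfate induction at ambient temperature.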
Gal4-VP16 FLuc = inhibits Gal4-VP16 luciferase reporter, ROR gamma counter-screen. Drosophila S2 Gal4-VP16 UAS-luciferase, luminescence, 20 h. actives 3.5% (n = 310,000). Potency, µM (doses to about 53.6 µM), actives largely listed as inhibitors;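 further: Gal4-VP16 expression switched on by copper sulfate through the metallothionein promoter; nearly all actives have a fitted effect of over 50% in size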
Each line names hits and unclear results; the compound was inactive in the other large screens. Shown are actives, neighbours in structure and some others; about 5.5% of the full set was active somewhere. Unless noted, the call rests on the fitted dose curve; in most records, active means well fitted curve in the direction sought with a large enough effect; inconclusive means small, poorly fitted or top-dose-only effect, or another doubt; inactive means no such curve, though single readings can be large; an effect the other way counts as inactive or inconclusive.

CC(C)c1c(C(=O)N/N=C/C=C/c2ccccc2)nnn1-c1nonc1N	RORgamma inh 4.5µM, Gal4-VP16 FLuc 5.6µM (no result: CtBP-E1A blk, CBFb-RUNX1 inh)
CCn1c(C)nc2cc(S(=O)(=O)C(F)(F)C(F)C(F)(F)F)ccc21 (centres undefined)	Gal4-VP16 FLuc 4µM
CNC[C@H]1Oc2c(NC(=O)c3ccc(-c4nccs4)cc3)cccc2C(=O)N([C@@H](C)CO)C[C@@H]1C	none (no result: CBFb-RUNX1 inh, MBNL1-CUG inh, RORgamma inh, Gal4-VP16 FLuc)
O/N=C(\c1ccccn1)C1CC1c1ccccc1 (centres undefined)	RORgamma inh 13µM (no result: MBNL1-CUG inh)
CCCCn1c(NC(=O)C2CCCCC2)nc2ccccc21	RORgamma inh 1.3µM, Gal4-VP16 FLuc 2.8µM
Cc1ccc(Cl)cc1NC(=S)N(CCCN1CCOCC1)Cc1ccccn1	MBNL1-CUG inh inconclusive
COc1ccc(CCNC(=O)c2oc3ccc(OC)cc3c2C)cc1	RORgamma inh 11µM (no result: CBFb-RUNX1 inh)
CCCCCNc1ncnc2c(C)[nH]nc12	none (no result: CBFb-RUNX1 inh, MBNL1-CUG inh, RORgamma inh, Gal4-VP16 FLuc)
C=C(C)COc1ccc(-c2n[nH]c(C)c2-c2ccc(OC)cc2)c(O)c1	RORgamma inh 2.2µM, Gal4-VP16 FLuc inconclusive
CCN(CC(=O)Nc1cc(Cl)ccc1C)C(=O)CC1CCCC1	none (no result: CBFb-RUNX1 inh, MBNL1-CUG inh, RORgamma inh, Gal4-VP16 FLuc)
COc1ccc(Nc2oc(COc3ccc(Cl)cc3)nc2C#N)cc1	RORgamma inh 16µM, Gal4-VP16 FLuc inconclusive
CC(Nc1cccc2ccccc12)C(=O)N/N=C/c1ccc([N+](=O)[O-])cc1 (centres undefined)	RORgamma inh 12.6µM, Gal4-VP16 FLuc 14.1µM
C[C@H](CC[C@@H]1OC1(C)C)C1CC[C@H]2[C@@H]3CC=C4C[C@@H](O)CC[C@]4(C)[C@H]3CC[C@]12C (some centres undefined)	none (no result: Six1-Eya2 inh, CtBP-E1A blk, MBNL1-CUG inh, RORgamma inh, Gal4-VP16 FLuc)
O=C1CC(SC(=NCc2ccc3c(c2)OCO3)Nc2ccccc2)C(=O)N1 (centres undefined)	none
COc1ccc(C2CC2/C(=N/O)c2ccccc2)cc1 (centres undefined)	none
S=C(NCc1ccccc1)Nc1cccc2ccccc12	MBNL1-CUG inh inconclusive, RORgamma inh 3.16µM, Gal4-VP16 FLuc 5.62µM (no result: CBFb-RUNX1 inh)
Cc1ccc(-c2nc(Nc3cccc(C)c3)sc2CC(=O)O)cc1	RORgamma inh 11.2µM
CC1=C(C(=O)OC(C)C)C(c2cccc([N+](=O)[O-])c2)n2c(cc(=O)[nH]c2=S)N1 (centres undefined)	RORgamma inh 13µM
COc1ccccc1C(C)NC(=O)c1ccc(NC(=O)CC2SC(N3CCCC3)=NC2=O)cc1 (centres undefined)	none (no result: CBFb-RUNX1 inh, MBNL1-CUG inh, RORgamma inh, Gal4-VP16 FLuc)
O=C(Nc1cccc2cccnc12)c1csc(COCCO)n1	CtBP-E1A blk inconclusive (no result: CBFb-RUNX1 inh, MBNL1-CUG inh, RORgamma inh, Gal4-VP16 FLuc)
CC(C)CC(c1nnnn1Cc1cccs1)N1CCN(c2nc3ccccc3s2)CC1 (centres undefined)	RORgamma inh 10µM
Cc1noc(C)c1-c1nc(NC2CC2)c2ccccc2n1	none (no result: Six1-Eya2 inh, CtBP-E1A blk, CBFb-RUNX1 inh, MBNL1-CUG inh)
O=C(Nc1nc2ccccc2[nH]1)c1cc2ccccc2o1	RORgamma inh 2.5µM, Gal4-VP16 FLuc 7.9µM
CCN(CC(=O)Nc1ccc(NC(C)=O)cc1)C(=O)c1cccc(N2C(=O)c3ccccc3C2=O)c1	none (no result: CBFb-RUNX1 inh, MBNL1-CUG inh, RORgamma inh, Gal4-VP16 FLuc)
S=C(NCCc1ccccc1)NCc1cccs1	RORgamma inh 11.2µM (no result: MBNL1-CUG inh)
COc1ccc(NC(=S)NC23CN4CN(CN(C4)C2)C3)c(OC)c1	none
CC(C)C(C(=O)Nc1nccs1)c1ccccc1 (centres undefined)	RORgamma inh 11µM, Gal4-VP16 FLuc inconclusive
